This is an account of results in PubChem BioAssay AID1345085 (National Center for Advancing Translational Sciences (NCATS), 2018).

The structures appear in SMILES notation. Inconclusive results are not listed. Active and inactive are the calls of the source. Calls come from the whole dose curve; as a rule, active = well fitted cell-killing curve with a large enough effect; inconclusive = small, poorly fitted or top-dose-only effect, or effect the other way; inactive = no such curve, though single readings can be large or run the other way.
% is set by controls: 0 for no effect and ±100 for the full control effect; potency is the fitted concentration of half-maximal effect.

The assay has as its system CASKI. As to the kind of experiment: Confirmatory qHTS for gynecologic anti-cancer compounds from libraries of approved drugs and bioactive compounds. Note: nearly all actives have a fitted effect of over 55% in size. Particulars: gynecologic cancer cell panel viability, ATPlite luminescence, 48 h; series mostly up to 57.6 µM; activity change, negative = viability loss: at the top concentration. In a few lines:
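ATPlite luminescence read-out of cell viability; IC50 from 11-point 1:3 titrations, 57.5 uM to 0.977 nM, 48 h compound exposure at 37 C, 5% CO2. Cells seeded at 1,000/well 16 h before dosing.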
On the technique in general: qHTS replaces the single test concentration by a dilution series.
For the molecule `CN1CCN(c2ccc(OC(F)(F)F)c(Nc3ncc4c(n3)-c3c(c(C(N)=O)nn3CCO)CC4)c2)CC1`, the “activity change, negative = viability loss” value is -21.7% (inactive). Regarding `CCc1c2c(nc3ccc(OC(=O)N4CCC(N5CCCCC5)CC4)cc13)-c1cc3c(c(=O)n1C2)COC(=O)[C@]3(O)CC`, the Potency was 19.3 µM (active). On the same count and under the same terms, the value for `Cc1[nH]c2ccccc2c1CCNCc1ccc(/C=C/C(=O)NO)cc1` was 0.611 µM (active). With `COCCOc1nc(-c2ccc(Cl)c(Cl)c2)n(-c2ccc(NC(=O)CCl)cc2)n1`, the “activity change, negative = viability loss” value was 0.971% (inactive). Turning to `CNC(=O)c1ccccc1Sc1ccc2c(/C=C/c3ccccn3)n[nH]c2c1`, the Potency is 13.7 µM (active).

For the molecule `CNCc1ccc(-c2[nH]c3cc(F)cc4c3c2CCNC4=O)cc1`, the “activity change, negative = viability loss” value was 19.2% (inactive). For `Cc1csc(NC(=O)c2sc3nc4c(c(C(F)(F)F)c3c2N)CCC4)n1`, the Potency is 5.44 µM (active).

`C=CC(=O)Nc1cc2c(Nc3ccc(F)c(Cl)c3)ncnc2cc1OCCCN1CCOCC1`: the Potency was 27.3 µM (active). As for `COC(C)(C)CCn1nc(Nc2c(C)cccc2C)c2cnc(Nc3ccc(OCCN4CCCC4)c(F)c3)nc21`, the Potency was 3.43 µM (active).

Take `CN(C)CC/C=C1\c2ccccc2COc2ccccc21`: the “activity change, negative = viability loss” value is -1.95% (inactive). Still for that read-out and setting: the value for `CC(C)[C@@H](CS(=O)(=O)C(C)C)N1C(=O)[C@@](C)(CC(=O)O)C[C@H](c2cccc(Cl)c2)[C@H]1c1ccc(Cl)cc1` was 10.2% (inactive); that for `O=c1[nH]c(=O)n([C@H]2C[C@H](O)[C@@H](CO)O2)cc1Br` was -12.3% (inactive). Turning to `Cc1cc(C(C)Nc2ccccc2C(=O)O)c2nc(N3CCOCC3)cc(=O)n2c1` (stereo not drawn), the Potency was 6.85 µM (active). As for `Cc1nc(Nc2ncc(C(=O)Nc3c(C)cccc3Cl)s2)cc(N2CCN(CCO)CC2)n1`, the Potency is 0.109 µM (active). As to `CC(=O)O[C@H]1C(=O)[C@@]2(C)[C@H]([C@H](OC(=O)c3ccccc3)[C@]3(O)C[C@H](OC(=O)[C@H](O)[C@@H](NC(=O)c4ccccc4)c4ccccc4)C(C)=C1C3(C)C)[C@]1(OC(C)=O)CO[C@@H]1C[C@@H]2O`, the activity change, negative = viability loss is -4.63% [at 10.7 µM] (inactive). For `COc1ccc(OC)c(-c2nnc3ccc(-c4ccc(OC)c(O[C@@H]5CCOC5)c4)nn23)c1`, the “activity change, negative = viability loss” value was -14.3% (inactive). Regarding `COc1cc2c(c(OC)c1OC)-c1ccc(OC)c(=O)cc1[C@@H](NC(C)=O)CC2`, the “activity change, negative = viability loss” value is -4.77% [at 486 µM] (inactive). As for `COc1c(C)c2c(c(O)c1C/C=C(\C)CCC(=O)O)C(=O)OC2`, the “activity change, negative = viability loss” value was -32.4% (inactive). Regarding `Cn1cnc([N+](=O)[O-])c1Sc1ncnc2nc[nH]c12`, the Potency was 6.85 µM (active). With `CO[C@@]12[C@H](COC(N)=O)C3=C(C(=O)C(C)=C(N)C3=O)N1C[C@@H]1N[C@@H]12`, the “activity change, negative = viability loss” value was 5.69% (inactive). As to `CN(C)C/C=C/C(=O)Nc1cc2c(Nc3ccc(F)c(Cl)c3)ncnc2cc1OC1CCOC1` (stereo not drawn), the Potency is 21.7 µM (active). `NS(=O)(=O)c1ccc(Nc2nc(OCC3CCCCC3)c3[nH]cnc3n2)cc1`: the “activity change, negative = viability loss” value is -5.72% (inactive). As for `Nc1nccc(Oc2ccc(NC(=O)c3c[nH]cc(-c4ccc(F)cc4)c3=O)cc2F)c1Cl`, the Potency is 12.2 µM (active). On the same count and under the same terms, the same measure for `Nc1ccc(-c2ccc3ncc4ccc(=O)n(-c5cccc(C(F)(F)F)c5)c4c3c2)cn1`: 1.93 µM (active).

Consider `CC(C)n1nc(-c2cc3cc(O)ccc3[nH]2)c2c(N)ncnc21`, for which the Potency is 8.63 µM (active). For the molecule `OCCNC1CCCc2c1[nH]c1ccc(-c3ccccc3)cc21` (stereo not drawn), the Potency is 30.6 µM (active). Take `Cn1c(=O)c(F)c(Nc2ccc(I)cc2F)c2c(=O)n(CC(O)CO)cnc21` (stereo not drawn): the Potency was 24.3 µM (active). Regarding `COc1ccc2c(c1)c(CC(=O)O)c(C)n2C(=O)c1ccc(Cl)cc1`, the “activity change, negative = viability loss” value is -4.55% (inactive). On to `CNC(=O)CN1CCC(Oc2cc3c(Nc4cccc(Cl)c4F)ncnc3cc2OC)CC1`, for which the Potency is 10.9 µM (active). On the same count and under the same terms, the value for `Cc1ccc(C(=O)Nc2cccc(C(F)(F)F)c2)cc1-c1ccc2nc(NCCN3CCOCC3)ncc2c1` was 12.2 µM (active); that for `S=c1nc[nH]c2nc[nH]c12` was 4.85 µM (active). With `NC(=O)c1cccc2cn(-c3ccc([C@@H]4CCCNC4)cc3)nc12`, the “activity change, negative = viability loss” value was 1.6% (inactive). For `COc1ccc2cc3[n+](cc2c1OC)CCc1cc2c(cc1-3)OCO2`, the Potency is 10.9 µM (active).
